Test results reported in PubChem BioAssay (NCATS).
Records with an inconclusive call do not appear. Where a call stands in place of a potency, no number is given. Activity calls are given as the source filed them. Calls follow the shape of the dose curve; as a rule, active = well fitted inhibition curve with a large enough effect; inconclusive = small, poorly fitted or top-dose-only effect; inactive = flat fitted curve, though single readings scatter.

molecular target: Calcium and integrin-binding protein 1 (Homo sapiens) (UniProt Q99828); experiment: Primary qHTS for Identification of Calcium Integrin Binding Protein 1 (CIB1) Competitor (AID 1508620); conditions: CIB1-GST / FITC-alphaIIb peptide fluorescence polarization; series mostly up to 114 µM; also: top concentration of the series differs between compounds
How it was run: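 Fluorescence polarization competition: GST-tagged CIB1 (1 uM final) preincubated with compound 15 min at room temperature, then FITC-labelled alphaIIb peptide (100 nM final) added. After 15 min at room temperature, polarization read at Ex 480/Em 540.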

Sequence of Calcium and integrin-binding protein 1 (Homo sapiens) (Q99828 whole entry, looked up): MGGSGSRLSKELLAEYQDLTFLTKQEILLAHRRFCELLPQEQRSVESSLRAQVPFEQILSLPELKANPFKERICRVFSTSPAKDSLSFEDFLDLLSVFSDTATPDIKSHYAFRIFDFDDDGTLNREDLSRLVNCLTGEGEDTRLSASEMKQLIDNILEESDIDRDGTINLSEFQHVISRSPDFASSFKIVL

Row | Compound | Potency
1 | CC1=C(C(=O)Nc2nc3ccccc3s2)C2(CCCC2)N=C(Nc2nc3ccccc3o2)N1 | inactive
2 | O=C1CCc2cc(S(=O)(=O)Nc3ccncc3)ccc2N1 | inactive
3 | O=C1CCc2cc(Cl)c(S(=O)(=O)Nc3ccc(Cl)c(Cl)c3)cc2N1 | inactive
4 | O=C(CN1C(=O)N/C(=C\c2cccn2-c2cccc(C(=O)O)c2)C1=O)Nc1ccccc1F | inactive
5 | COc1cccc(C2c3c(ncn(-c4cccc(Cl)c4)c3=N)Oc3ccc4ccccc4c32)c1 (stereo not given) | inactive
6 | COc1cccc(NC(=S)N2CCN(c3cccc(Cl)c3Cl)CC2)n1 | inactive
7 | CC(C)(C)OC(=O)Cc1nnc(-c2cc3ccccc3[nH]2)o1 | inactive
8 | Cc1cccc(-n2cnc3cc(C(=O)N4CCN(C)CC4)ccc32)c1 | inactive
9 | O=[S+]([O-])(c1ccc2c(c1)OCCO2)N1CCN([S+](=O)([O-])c2c(F)cc(Br)cc2F)CC1 | inactive
10 | COc1ccc(C2c3ccc(OCc4ccccc4)cc3Oc3ncn(CCN4CCOCC4)c(=N)c32)cc1OC (stereo not given) | inactive
11 | Cc1cccc(CNc2ccc(S(=O)(=O)Nc3nccs3)cc2)c1O | inactive
12 | CC(=O)c1ccc(NC(=O)Nc2nnc(-c3ccncc3)s2)cc1 | inactive
13 | N#Cc1ccccc1S(=O)(=O)N1CCN(S(=O)(=O)c2ccc3c(c2)OCCO3)CC1 | inactive
14 | CN(C)c1ccc(/C=C/C(=O)Nc2cccc([S+](=O)([O-])Nc3ccccc3F)c2)cc1 | inactive
15 | O=C1c2ccccc2C(=O)N1c1ccc(O)cc1 | inactive
16 | CCOC(=O)c1cccc(NC(=O)Nc2nnc(-c3ccncc3)s2)c1 | inactive
17 | O=C(Nc1ccc(Cl)c([N+](=O)[O-])c1)Nc1cccc(-c2ccncc2)n1 | inactive
18 | Fc1cc(Nc2nc(-c3ccncc3)nc3ccccc23)ccc1-c1cccc(OC(F)(F)F)c1 | inactive
19 | NC(=O)C1CCN(c2ncc(-c3ccc4c(c3)OCCO4)s2)CC1 | inactive
20 | N#Cc1ccc(C(=O)NCC(=O)OC(C(=O)Nc2cc(C(F)(F)F)ccc2Cl)c2ccccc2)cc1 (stereo not given) | inactive

Row | Compound | Potency
21 | COc1ccc(C2c3c(ncn(CCCc4ccccc4)c3=N)Oc3ccc4ccccc4c32)cc1OC (stereo not given) | inactive
22 | Fc1ccc(Nc2nc(-c3ccnc(C(F)(F)F)c3)nc3ccccc23)cc1F | inactive
23 | O=C1CCc2cc(S(=O)(=O)Nc3cccc(B(O)O)c3)ccc2N1 | inactive
24 | COc1ccc(C2Nc3ccccc3C(=O)N2Cc2ccc3c(c2)OCO3)cc1COc1c(C)cc(NC(C)=O)cc1C (stereo not given) | inactive
25 | Cn1nnnc1Sc1ncnc2scc(-c3cccs3)c12 | inactive
26 | CC(=O)c1cccc(NC(=O)Nc2nnc(-c3ccncc3)s2)c1 | inactive
27 | Brc1cnc2nc(SCc3ccncc3)[nH]c2c1 | inactive
28 | Cc1cccc(C)c1-n1c(SCC(=O)Nc2ccc(F)cc2)nnc1-c1cccc([S+](=O)([O-])N2CCCC2)c1 | inactive
29 | Cc1cc(C)nc(NC(=S)N2CCN(c3ccc(N4CCCC4)nn3)CC2)c1 | inactive
30 | Cc1ccnc(CC(=S)N2CCN(c3cccc(C(F)(F)F)c3)CC2)c1 | inactive
31 | COc1ccc(NC(=O)c2cnn3c(C)cc(C)nc23)cc1Cl | inactive
32 | O=S(=O)(Nc1nccs1)c1ccc(NCc2ccccc2)cc1 | inactive
33 | COc1cccc(C2c3c(ncn(-c4ccc(C(C)(C)C)cc4)c3=N)Oc3ccc4ccccc4c32)c1 (stereo not given) | inactive
34 | Cc1noc(CN(C)c2ncnc3ccc(-c4ccc5c(c4)OCO5)cc23)n1 | inactive
35 | CCOC(=O)C1CCN(C(=O)C(C)(C)NC(=O)Nc2ccc(Cl)cc2Cl)CC1 | inactive
36 | Cc1cc(NC(=O)Nc2nnc(C3CCCCC3)s2)ccc1F | inactive
37 | CC(=O)c1ccccc1-c1ncc(C)c(NCC2CCN(c3cccnc3)CC2)n1 | inactive
38 | COc1ccc(C(=O)O)cc1COc1ccc(NC(C)=O)cc1 | inactive
39 | Cc1ccc(NS(=O)(=O)c2cc3c(cc2Cl)NC(=O)C3)cc1C | inactive
40 | Cc1ccccc1C(=O)N1CCc2cc(-c3nc(NC(=O)CC4CCCCC4)sc3C)ccc21 | inactive
